Assay results reported in PubChem BioAssay AID1159580 (chemical genetic matrix, 2015).
Out of some 5,500 compounds screened, about 2,000 (36%) were called active. About 18% were inconclusive and are not listed. Rule as the data show it: active = normalized growth mostly below about 0.91 (no sharp cut-off); inconclusive = no clear call, values can overlap the other calls; inactive = mostly above about 0.92. This is one part of the list.

Assay: chemical genetic growth profiling, strain panel (AID 1159580);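 also: tested at 20 µM; growth read once vehicle control cultures reached saturation at 30 °C; 1 = growth at the plate median or of vehicle wells; lower values mean less growth of the strain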
Conditions: S. cerevisiae deletion strains, growth OD

Measured: normalized growth

CNC(=O)N(C)c1nnc(C(C)(C)C)s1
inactive: locus YAL013W, strain DEP1, stronger effect = lower value 1.01 | locus YAL021C, strain ccr4, stronger effect = lower value 0.935 | locus YAL026C, strain drs2, stronger effect = lower value 0.993 | locus YAL030W, strain snc1, stronger effect = lower value 1 | locus YBL061C, strain skt5, stronger effect = lower value 0.997 | locus YBR009C, strain hhf1, stronger effect = lower value 1.01 | locus YBR021W, strain FUR4, stronger effect = lower value 1.04 | locus YBR023C, strain chs3, stronger effect = lower value 0.994 | locus YBR171W, strain sec66, stronger effect = lower value 0.983 | locus YBR229C, strain ROT2, stronger effect = lower value 1.01 | locus YBR231C, strain swc5, stronger effect = lower value 1.02 | locus YBR279W, strain paf1, stronger effect = lower value 0.996 | locus YCL011C, strain gbp2, stronger effect = lower value 0.985 | locus YCL016C, strain dcc1, stronger effect = lower value 0.979 | locus YCL029C, strain bik1, stronger effect = lower value 1.01 | locus YCL069W, strain vba3, stronger effect = lower value 0.988 | locus YCR088W, strain abp1, stronger effect = lower value 0.988 | locus YDL005C, strain med2, stronger effect = lower value 0.982 | locus YDL035C, strain GPR1, stronger effect = lower value 1.02 | locus YDL040C, strain nat1, stronger effect = lower value 0.99 | locus YDL074C, strain BRE1, stronger effect = lower value 1.03 | locus YDL101C, strain DUN1, stronger effect = lower value 1.02 | locus YDL134C, strain PPH21, stronger effect = lower value 1.01 | locus YDL185W, strain tfp1, stronger effect = lower value 0.959 | locus YDL192W, strain arf1, stronger effect = lower value 1.01 | locus YDR001C, strain nth1, stronger effect = lower value 0.977 | locus YDR069C, strain doa4, stronger effect = lower value 0.988 | locus YDR101C, strain arx1, stronger effect = lower value 1.01 | locus YDR137W, strain rgp1, stronger effect = lower value 0.999 | locus YDR150W, strain NUM1, stronger effect = lower value 1.01 | locus YDR159W, strain sac3, stronger effect = lower value 1.03 | locus YDR162C, strain NBP2, stronger effect = lower value 1.01 | locus YDR195W, strain ref2 0.946 | locus YDR297W, strain sur2, stronger effect = lower value 1.02 | locus YDR318W, strain mcm21, stronger effect = lower value 1.02 | locus YDR334W, strain swr1, stronger effect = lower value 0.982 | locus YDR335W, strain msn5, stronger effect = lower value 0.995 | locus YDR388W, stronger effect = lower value 1.02 | locus YDR392W, strain spt3, stronger effect = lower value 1.02 | locus YDR502C, strain sam2, stronger effect = lower value 1.02 | locus YEL003W, strain gim4, stronger effect = lower value 0.989 | locus YEL037C, strain rad23, stronger effect = lower value 0.981 | locus YEL061C, strain CIN8 (second series), stronger effect = lower value 0.98 | locus YEL061C, strain CIN8, stronger effect = lower value 1.01 | locus YER015W, strain faa2, stronger effect = lower value 0.99 | locus YER016W, strain bim1, stronger effect = lower value 0.987 | locus YER110C, stronger effect = lower value 1.01 | locus YER111C, strain swi4, stronger effect = lower value 1 | locus YER155C, strain BEM2 (second series), stronger effect = lower value 1.02 | locus YER155C, strain BEM2, stronger effect = lower value 1.01 | locus YER167W, strain BCK2, stronger effect = lower value 1.02 | locus YFR010W, strain ubp6, stronger effect = lower value 0.969 | locus YGL078C, strain dbp3, stronger effect = lower value 1.01 | locus YGL086W, strain mad1, stronger effect = lower value 1.01 | locus YGL167C, strain pmr1, stronger effect = lower value 0.976 | locus YGL173C, strain kem1, stronger effect = lower value 1 | locus YGL227W, strain vid30, stronger effect = lower value 1 | locus YGL240W, strain doc1, stronger effect = lower value 1.03 | locus YGL248W, strain PDE1, stronger effect = lower value 1.01 | locus YGL253W, strain hxk2, stronger effect = lower value 0.991 | locus YGR078C, strain PAC10, stronger effect = lower value 1.02 | locus YGR135W, strain pre9, stronger effect = lower value 1.02 | locus YGR229C, strain SMI1, stronger effect = lower value 1.04 | locus YGR252W, strain gcn5, stronger effect = lower value 1.05 | locus YHR013C, strain ard1, stronger effect = lower value 0.972 | locus YHR027C, strain rpn1, stronger effect = lower value 0.993 | locus YHR030C, strain SLT2, stronger effect = lower value 1.01 | locus YHR079C, strain IRE1 (second series), stronger effect = lower value 1.03 | locus YHR094C, strain hxt1, stronger effect = lower value 1.01 | locus YHR129C, strain ARP1, stronger effect = lower value 0.998 | locus YHR142W, strain chs7, stronger effect = lower value 0.979 | locus YHR200W, strain rpn10, stronger effect = lower value 1.02 | locus YIL066C, strain RNR3, stronger effect = lower value 1.02 | locus YIL073C, strain SPO22, stronger effect = lower value 1.07 | locus YIL125W, strain kgd1, stronger effect = lower value 1.02 | locus YIR030C, strain dcg1, stronger effect = lower value 1.02 | locus YJL092W, strain hpr5, stronger effect = lower value 0.976 | locus YJL095W, strain BCK1 (second series), stronger effect = lower value 0.993 | locus YJL095W, strain BCK1, stronger effect = lower value 1.01 | locus YJL115W, strain asf1, stronger effect = lower value 0.973 | locus YJL129C, strain trk1, stronger effect = lower value 0.999 | locus YJL134W, strain LCB3, stronger effect = lower value 1.02 | locus YJL154C, strain vps35, stronger effect = lower value 0.976 | locus YJL164C, strain tpk1, stronger effect = lower value 0.998 | locus YJL166W, strain qcr8, stronger effect = lower value 1.02 | locus YJL168C, strain set2, stronger effect = lower value 1.02 | locus YJL187C, strain SWE1 (second series), stronger effect = lower value 1.01 | locus YJR043C, strain POL32, stronger effect = lower value 1.03
